Source: PubChem BioAssay AID588676 (Johns Hopkins Ion Channel Center, 2011)
In all, about 310,000 compounds went through this assay and about 3,900 (1.3%) were called active.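 Rule for the calls: active = calcium-response B-score plate-corrected more than 3 library SD below zero, starting fluorescence within 5 deviations, no agonist response on first addition; inactive = the rest.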 The list comes from a sample in which actives are over-represented; it also holds similar structures and randomly drawn compounds.

Target: Mas-related G-protein coupled receptor member X1 (Homo sapiens) (UniProt Q96LB2)
Sequence (Q96LB2 whole entry, looked up): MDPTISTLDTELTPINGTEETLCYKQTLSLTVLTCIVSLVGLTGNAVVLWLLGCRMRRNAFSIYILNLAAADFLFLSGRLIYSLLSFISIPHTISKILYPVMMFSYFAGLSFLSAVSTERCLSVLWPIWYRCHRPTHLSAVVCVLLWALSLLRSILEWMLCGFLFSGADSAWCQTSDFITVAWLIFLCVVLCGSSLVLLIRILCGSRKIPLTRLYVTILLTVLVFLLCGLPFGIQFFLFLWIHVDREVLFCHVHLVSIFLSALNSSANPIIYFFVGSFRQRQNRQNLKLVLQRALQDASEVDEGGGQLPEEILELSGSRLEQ
Assay: antagonists of human MrgX1 receptor, primary screen, HEK293 cells, Fluo-4 calcium flux (AID 588676);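 for B-score: peak minus trough fluorescence over baseline after final BAM8-22 challenge near maximal dose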
Conditions: Fluo-4, BAM8-22 antagonism, at 10 µM; hits give low values

Row | SMILES | B-score
1 | CC1Cc2ccccc2N1C(=O)CSc1nnc(-c2ccc(S(=O)(=O)N3CCCC3)cc2)n1C (stereo not drawn) | inactive
2 | Cc1c(CCO)c(=O)[nH]n1C(=O)c1c(F)cccc1F | inactive
3 | O=C(COC(=O)C1CCN(S(=O)(=O)c2ccc3c(c2)OCCO3)CC1)Nc1ccccc1OC(F)F | -5.02 (active)
4 | COc1cccc2cc(/C(C)=N/NC(=O)c3ccco3)oc12 | inactive
5 | COc1ccc(CCNC(=O)CCc2cn(C)c3ccccc23)c(OC)c1 | inactive
6 | O=C1CCCN1CCCNC(=S)Nc1ccc(F)c(Cl)c1 | -4.94 (active)
7 | COc1ccc(C(=O)N(Cc2ccc(N(C)C)cc2)C2CCS(=O)(=O)C2)cc1 (stereo not drawn) | inactive
8 | Cc1cc2nc(-c3ccc(NC(=O)c4cccnc4)cc3)oc2cc1C | inactive
9 | CC1(C)C(C=C(Cl)Cl)C1C(=O)NC(O)C(=O)c1ccccc1 (stereo not drawn) | inactive
10 | O=[N+]([O-])c1ccc(N2CCN(S(=O)(=O)c3ccccc3)CC2)cc1N1CCc2ccccc2C1 | inactive
11 | CCOc1ccc(NC(=O)Nc2ccc(N(C)C(C)=O)cc2)cc1 | inactive
12 | N=c1n(CCc2ccccc2)c2ccccc2n1Cc1ccccc1F | inactive
13 | COC(=O)c1ccc(COC(=O)c2cnc(Cl)c(Cl)c2)cc1 | inactive
14 | CCc1ccc(OC(C)C(=O)Nc2ccc(S(=O)(=O)Nc3cc(C)on3)cc2)cc1 (stereo not drawn) | inactive
15 | Cc1ccc(S(=O)(=O)N2CCN(C(=O)N3CCOCC3)CC2)c(C)c1 | inactive
16 | Cc1cccc(NC(=O)Cc2ccc(Br)cc2)n1 | inactive
17 | COc1ccc(-c2ocnc2C(=O)Nc2ccc3c(c2)CCC3)cc1 | inactive
18 | Cc1ccc(S(=O)(=O)Nc2nc3ccccc3nc2N2CCc3ccccc3C2)cc1 | inactive
19 | O=c1cc(CSc2ccccn2)nc(N2CCN(c3ccccc3)CC2)[nH]1 | -4.82 (active)
20 | CCN(CC)C(=O)CSc1nnc(CNc2ccc(F)cc2)n1Cc1ccco1 | inactive
21 | CC(=O)c1c(C)[nH]c(C(=O)CN2C(=O)NC(C)(C)C2=O)c1C | inactive
22 | Cc1nnc(CN(C)Cc2cn[nH]c2-c2ccc(-c3ccccc3)cc2)o1 | inactive

Row | SMILES | B-score
23 | CCOc1ccc(C(=O)NC2CCN(S(=O)(=O)CC)CC2)cc1 | -5.83 (active)
24 | COCCCN(C(=O)Cn1ncc2c(=O)oc3ccc(C)cc3c21)C(C)c1ccncc1 (stereo not drawn) | -9.22 (active)
25 | O=C(c1cc(-c2ccc(Cl)s2)nc2ccccc12)N1CCOCC1 | inactive
26 | O=C(Nc1ccc(Br)cc1)c1cc(S(=O)(=O)Nc2ccccn2)ccc1Cl | inactive
27 | O=c1c2c(nc3cc(-c4cccc(Cl)c4)[nH]n13)CCCC2 | inactive
28 | CCOc1ccc(C(=O)N(Cc2ccc(N(C)C)cc2)C2CCS(=O)(=O)C2)cc1 (stereo not drawn) | inactive
29 | CC(=O)c1cc(-c2ccccc2)n(CC(=O)NC2CCCCC2)c1C | inactive
30 | Cc1c(S(=O)(=O)NC(C)c2ccccc2)c(=O)n(C)c(=O)n1C (stereo not drawn) | inactive
31 | Oc1cc2c(cc1O)CN(C(=S)NCCc1ccc(Cl)cc1)CCC2 | inactive
32 | CCOC(=O)CNC(=O)CSc1nnc(COc2ccc(Cl)cc2)n1CC | inactive
33 | COc1ccc(C(=S)Nc2ccccc2)cc1 | inactive
34 | Cc1cc(=O)oc2cc(NC(=O)C(C)Oc3ccccc3)ccc12 (stereo not drawn) | inactive
35 | CCOC(=O)N1CCN(C(=O)c2cn(C)c3ccc(S(=O)(=O)N4CCCC4)cc3c2=O)CC1 | -6.83 (active)
36 | O=C(Nc1ccc(Cl)cc1)C1c2cccc[n+]2CC(=O)N1Cc1ccc2c(c1)OCO2 (stereo not drawn) | -6.48 (active)
37 | COc1ccc(C2/C(=C(/O)c3ccc4c(c3)CC(C)O4)C(=O)C(=O)N2Cc2ccncc2)cc1 (stereo not drawn) | inactive
38 | O=C(O)CCCN1C(=O)c2ccccc2Sc2ncccc21 | inactive
39 | CCOC(=O)c1sc(NC(=O)COc2ncnc3ccccc23)c(C(=O)OCC)c1C | inactive
40 | CCN(C(=O)CSc1nc2ccccc2n1CC)C1CCS(=O)(=O)C1 (stereo not drawn) | inactive
41 | CC(C)(C)c1ccc(/C=C/C(=O)Nc2ncccn2)cc1 | inactive
42 | COc1cc(OC)c(OC)cc1/C=N/Nc1ncnc2c1[nH]c1ccc(C)cc12 | inactive
43 | O=C(O)c1ccc(Cn2c(=S)[nH]c3cc(Cl)ccc3c2=O)cc1 | inactive
44 | CCOC(=O)C(Sc1ncc(C#N)c(N)n1)C(C)C (stereo not drawn) | inactive

Row | SMILES | B-score
45 | Cc1cccc(OCC(O)Cn2c(N3CCCCC3)nc3c2c(=O)[nH]c(=O)n3C)c1 (stereo not drawn) | inactive
46 | Cc1ccc(C(c2nnnn2CS(=O)(=O)c2ccc(C)cc2)N2CCC(C)CC2)cc1 (stereo not drawn) | inactive
47 | C#C[C@]1(O)CC[C@H]2[C@@H]3CCC4=CC(=O)CC[C@@H]4[C@H]3CC[C@@]21CC | inactive
48 | CCSc1sc(CC)cc1C=O | inactive
49 | COc1ccc(S(=O)(=O)N2CCN(C(=O)NC3CCCCC3)CC2)cc1 | -4.64 (active)
50 | C=CCn1c(=O)c2ccccc2n2c(SCC(=O)N3CCCc4ccccc43)nnc12 | inactive
51 | O=C(Nc1nc2ccccc2s1)c1ccc2c(c1)OCO2 | inactive
52 | O=C(NC(Nc1nc2ccc([N+](=O)[O-])cc2s1)(C(F)(F)F)C(F)(F)F)c1ccccc1 | -6.28 (active)
53 | CSc1ccc(NC(=O)/C=C/C(=O)O)cc1 | inactive
54 | CC(=O)C1=C(C)NC(=O)NC1c1ccc2c(c1)OCO2 (stereo not drawn) | inactive
55 | c1ccc(COc2ccccc2CNCc2cccnc2)cc1 | -6.34 (active)
56 | CCOc1ccc(S(=O)(=O)Nc2ccc(C(=O)NCCCN3CCCC3=O)cc2)cc1 | -9 (active)
57 | Cc1ccc(C(=O)C(C)OC(=O)Cc2n[nH]c(=O)c3ccccc23)cc1C (stereo not drawn) | inactive
58 | O=C(COC(=O)Cn1cnc2ccccc21)Nc1cccc2c1C(=O)c1ccccc1C2=O | inactive
59 | COc1ccc(COC(=O)c2ccc(Cl)c(S(=O)(=O)N3CCOCC3)c2)cc1F | inactive
60 | O=C(Nc1ccc(F)c([N+](=O)[O-])c1)C1CC(=O)N(Cc2ccccc2)C1 (stereo not drawn) | inactive
61 | CCc1ccc(C(=O)NC(=S)Nc2ccccc2N2CCOCC2)cc1 | inactive
62 | CCc1nnc(NC(=O)CSc2nc3c(c(=O)n2-c2ccccc2OC)SCC3)s1 | -5.85 (active)
63 | COc1ccc(/C=N/NC(=O)C2CC2)c(OC)c1OC | inactive
64 | CCCCC(=O)Nc1ccc2c(c1)C(=O)NC2=O | -4.77 (active)
65 | COc1ccc(N2CCN(C(=O)CN3C(=O)COc4ccccc43)CC2)cc1 | inactive
66 | NS(=O)(=O)c1cc(C(=O)OCC(=O)NNC(=O)c2ccccc2)ccc1Cl | inactive

Row | SMILES | B-score
67 | Cc1nc(N=C(N)N)nc2c(C)cccc12 | inactive
68 | Cc1c(-c2ccccc2)cn2c1-c1ccc(C)n1CC2 | inactive
69 | COc1ccc([N+](=O)[O-])cc1N(CC(=O)Nc1ccccc1C(=O)N1CCOCC1)S(C)(=O)=O | inactive
70 | C=CCOc1cccc(C2C(C(=O)c3ccc(C)o3)=C(O)C(=O)N2CCCn2ccnc2)c1 (stereo not drawn) | inactive
71 | CCc1ccccc1NC(=O)c1ccc2c(c1)CCN2S(C)(=O)=O | inactive
72 | O=C(NNC1=NCCC1)c1cccc(S(=O)(=O)N2CCCCC2)c1 | inactive
73 | COC(=O)c1ccc(NC(=O)CSc2nncn2-c2cccnc2)cc1 | inactive
74 | CC(Nc1nc(C(F)(F)F)nc2ccccc12)c1cccs1 (stereo not drawn) | inactive
75 | Cc1nn(-c2ccccc2)c(C)c1NC(=O)COc1ccc(Cl)cc1Cl | -5.44 (active)
76 | O=C(NC1CC1)C1=C[C@H](c2coc3ccccc3c2=O)C[C@H](OCCCCO)O1 | inactive
77 | Cc1cccc(OCC(=O)NC(=S)Nc2ccccc2N2CCOCC2)c1 | inactive
78 | Cc1ccc(C(C(=O)NC2CCCCC2)N(C(=O)c2csnn2)C2CC2)o1 (stereo not drawn) | -7.09 (active)
79 | Clc1ccc(-c2nc3ccccn3c2CN2CCSCC2)cc1 | -5.66 (active)
80 | CCOC(=O)[C@H]1[C@H]2COc3ccc(OC)cc3[C@@H]2N2C(=O)c3ccc(F)cc3NC(=O)[C@@]12C | inactive
81 | COc1cc(C(=S)N2CCOCC2)cc(OC)c1OC(=O)c1cc([N+](=O)[O-])c(C)c([N+](=O)[O-])c1 | inactive
82 | CCOC(=O)C1C(=O)C=C(c2ccc(OC)cc2)CC1c1ccco1 (stereo not drawn) | -5.76 (active)
83 | COc1cc(OC)cc(C(=O)NCCCn2ccnc2)c1 | inactive
84 | O=C1CC(c2c(F)cccc2Cl)C(n2cncn2)C(O)=C1C1NCCc2ccccc21 (stereo not drawn) | inactive
85 | NC(=O)CC[C@@H]1NC(=O)[C@@H]2CCCN2C(=O)c2cc([N+](=O)[O-])cc(F)c2NCCC[C@@H](C(N)=O)NC1=O | inactive
86 | Cc1cc2oc(=O)cc(CN3CCN(S(=O)(=O)c4cccs4)CC3)c2cc1C(C)C | inactive
87 | O=C(Cc1ccccn1)c1ccc(O)cc1O | -4.66 (active)
88 | COCCOC(=O)c1c(C)oc2cc(Br)c(OCC(N)=O)cc12 | inactive

Row | SMILES | B-score
89 | CCCc1nnc(NC(=O)c2cc(OC)cc(OC)c2)s1 | inactive
90 | Cc1cccc(Nc2nc(-c3ccccc3)cs2)n1 | inactive
91 | O=C(NC(=S)N1CCc2ccccc21)c1ccco1 | inactive
92 | O=C1CCc2cc(S(=O)(=O)Nc3ccc(C(F)(F)F)cc3)cc3c2N1CC3 | inactive
93 | COc1ccc(-c2nn(C)c(=O)c3ccccc23)cc1CNC(=O)C1CCCCC1 | inactive
94 | S=C(NCc1ccc(Cl)cc1)NC1CCCCC1 | inactive
95 | COc1ccc([N+](=O)[O-])cc1NC(=O)COC(=O)/C=C/c1ccco1 | -24.1 (active)
96 | FC(F)(F)c1cccc(-c2cc3ccccc3nc2N2CCCC2)c1 | inactive
97 | O=C(COC(=O)c1cc(-c2cccs2)nn1-c1ccccc1)Nc1cc([N+](=O)[O-])ccc1Cl | inactive
98 | O=C(CN(C(=O)c1csnn1)c1cccc(F)c1)NCc1ccc(F)cc1 | inactive
99 | COC(=O)c1cccc(C(=O)N2CCCC(Nc3ccc4c(c3)OCCO4)C2)c1 (stereo not drawn) | inactive
100 | O=C(Nc1ccc(Cl)cc1)Nc1ccc(Oc2cccnc2)nc1 | -7.03 (active)
101 | Cc1cc(OC(C)C(=O)Nc2ccc(S(=O)(=O)Nc3onc(C)c3C)cc2)cc(C)c1Cl (stereo not drawn) | inactive
102 | Cc1nn(Cc2ccccc2)c2c1C(c1ccccc1)C(C#N)=C(N)O2 (stereo not drawn) | inactive
103 | CN(CC(=O)Nc1ccccc1Cl)C(=O)COc1cccc2c1OC(C)(C)C2 | -5.16 (active)
104 | O=C(NCCN1CCOCC1)c1ccc(/C=C2\Sc3ccccc3N(Cc3ccc(F)cc3)C2=O)cc1 | inactive
105 | CCOc1cc(C(=O)Nc2ncccn2)cc(OCC)c1OCC | inactive
106 | COc1ccc(NC(=S)Nc2ccc(S(N)(=O)=O)cc2)c(C)c1 | inactive
107 | CCCCCCn1c(CN2CCCC(C)C2)nc2c1c(=O)n(C)c(=O)n2C (stereo not drawn) | inactive
108 | CC(C)OCCCNC(=O)c1cc(Sc2ccc(F)cc2)nc2ccccc12 | inactive
